Results on 22 compounds are retold here after PubChem BioAssay (EPA / NIEHS).

Each structure is given as a SMILES string. Several values for one entry are separate records, joined by “and”; a condition that tells them apart may be missing. Equal entries are not always repeated. Some compounds were tested as several samples or in several runs, with calls that do not always agree. Activity calls are given as the source filed them. How the source made its calls: active means hit-call score of the fitted dose curve at least 0.9, where 1 is the maximum; inactive means score below 0.9.

Read-out in assay [1]: Basic fibroblast growth factor (bFGF), FGF2 (gene 2247)
Description: BSK_MyoF_bFGF: BioMAP Diversity Plus: MyoF Assay for Basic fibroblast growth factor (bFGF) Biomarker Activity (AID 2284246). Conditions: primary human lung fibroblasts. In outline: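 Primary human lung fibroblast culture, 24 h compound exposure; ELISA read-out of bFGF. Positive-direction fit vs DMSO baseline. Cytotoxicity: SRB stain (0.1% SRB, 10% TCA fixation, 560 nm) in parallel wells.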

Read-out in assay [2]: Plasminogen activator inhibitor-1 (PAI1), SERPINE1 (gene 5054)
Description: BSK_MyoF_PAI1: BioMAP Diversity Plus: MyoF Assay for Plasminogen activator inhibitor-1 (PAI1) Biomarker Activity (AID 2284256).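 On outcome: PAI-1 protein level measured by ELISA in fibroblast cultures; PAI-1 read 24 h after compound addition.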 Conditions: primary human lung fibroblasts. The procedure, abridged:
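Human lung fibroblasts (MyoF system) were exposed to test chemicals for 24 h, then PAI-1 was quantified by ELISA. Activity was fitted in the positive (signal-gain) direction relative to DMSO vehicle as baseline.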

Read-out in assay [3]: Interleukin-8 (IL8), CXCL8 (gene 3576)
Description: BSK_MyoF_IL8: BioMAP Diversity Plus: MyoF Assay for Interleukin-8 (IL8) Biomarker Activity (AID 2284261). The note with it: primary human lung fibroblasts. The procedure, abridged: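 IL-8 quantified by ELISA after 24 h compound exposure of primary human lung fibroblasts. SRB staining of parallel cultures flagged cytotoxicity; DMSO served as baseline.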

Read-out in assay [4]: Decorin, DCN (gene 1634)
Description: BSK_MyoF_Decorin: BioMAP Diversity Plus: MyoF Assay for Decorin Biomarker Activity (AID 2284265). The note with it: primary human lung fibroblasts. The procedure, abridged:
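Decorin protein was quantified by ELISA 24 h after chemical addition to primary human lung fibroblasts and analysed as increase over DMSO. Cytotoxicity was tracked in parallel cultures by SRB total-protein staining read at 560 nm.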

A short description of assay [5]: BSK_MyoF_SRB: Viability Assessment in the BioMAP Diversity Plus: MyoF Assay (AID 2284267).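 Further: total protein by SRB absorbance in parallel cultures as cytotoxicity measure; cells assessed 24 h after compound addition.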 Conditions: primary human lung fibroblasts. In outline: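 Lung fibroblast cultures, 24 h post-dose; fix 10% TCA, stain 0.1% SRB, read 560 nm. Signal = total protein as cytotoxicity measure; fitted relative to DMSO negative control.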
Read-out in assay [6]: Monokine induced gamma interferon (MIG), CXCL9 (gene 4283)
Description: BSK_KF3CT_MIG: BioMAP Diversity Plus: KF3CT Assay for Monokine induced gamma interferon (MIG) Biomarker Activity (AID 2284248). The note with it: primary human keratinocytes with fibroblasts. The procedure, abridged: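 Parallel cultures were stained with SRB (560 nm) to check cytotoxicity. MIG was quantified by ELISA in a primary human skin keratinocyte/fibroblast co-culture 24 h post-dosing, with gain of signal fitted relative to DMSO.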

Read-out in assay [7]: Collagen I, COL1A1 (gene 1277)
Description: BSK_hDFCGF_CollagenI: BioMAP Diversity Plus: hDFCGF Assay for Collagen I Biomarker Activity (AID 2284250). The note with it: primary human foreskin fibroblasts. The procedure, abridged:
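ELISA read-out of Collagen I in human dermal foreskin fibroblast cultures, 24 h after dosing. Gain of signal versus DMSO vehicle defines activity.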

Read-out in assay [8]: Interferon-inducible T-cell alpha chemoattractant (ITAC), CXCL11 (gene 6373)
Description: BSK_hDFCGF_ITAC: BioMAP Diversity Plus: hDFCGF Assay for Interferon-inducible T-cell alpha chemoattractant (ITAC) Biomarker Activity (AID 2284251). The note with it: primary human foreskin fibroblasts. In outline: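 I-TAC levels were read by ELISA on human dermal foreskin fibroblast primary cultures 24 h after dosing, analysed against DMSO in the positive direction. Cytotoxicity was assessed alongside by sulforhodamine B total-protein staining.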

Read-out in assay [9]: Plasminogen activator inhibitor-1 (PAI1), SERPINE1 (gene 5054)
Description: BSK_KF3CT_PAI1: BioMAP Diversity Plus: KF3CT Assay for Plasminogen activator inhibitor-1 (PAI1) Biomarker Activity (AID 2284252). The note with it: primary human keratinocytes with fibroblasts. The procedure, abridged:
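Keratinocyte + dermal fibroblast co-culture (human primary); 24 h post-dose; PAI-1 by ELISA; gain-of-signal fit vs DMSO control.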

Read-out in assay [10]: Interleukin-8 (IL8), CXCL8 (gene 3576)
Description: BSK_KF3CT_IL8: BioMAP Diversity Plus: KF3CT Assay for Interleukin-8 (IL8) Biomarker Activity (AID 2284254). The note with it: primary human keratinocytes with fibroblasts. In outline: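 IL-8 by ELISA in primary human skin co-culture (keratinocytes plus fibroblasts) 24 h post-dose, DMSO as baseline. Cytotoxicity assessed in parallel by sulforhodamine B total-protein staining.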

With `C=C(C)C(=O)OCCOCCOCCOC(=O)C(=C)C`, the outcome in assay [1], in assay [2], in [3], in assay [4] and in [5] was inactive.
`O=C(Nc1ccc2c(O)c(N=Nc3ccc(N=Nc4ccc(S(=O)(=O)O)cc4)cc3)c(S(=O)(=O)O)cc2c1)c1ccccc1`: the result in assay [6], in assay [7], in [9] and in assay [10] was inactive. In addition, the AC50 (usually the midpoint of the concentration-response curve, whichever way the signal moves) in [8] was 32.3 µM (active) and 27.1 µM (active).
`COc1ccc(CCN2CCC(Nc3nc4ccccc4n3Cc3ccc(F)cc3)CC2)cc1`: the half-maximal activity concentration (AC50) in assay [1] is 7.78 µM (active); in assay [3], 7.38 µM (active); in [5], 7.48 µM (active). The outcome in assay [2] and in assay [4] was inactive.
`C=CC(C)(O)CCC=C(C)C` (configuration not stated): the outcome in assay [6], in assay [7], in assay [8], in assay [9] and in assay [10] was inactive.
For `c1ccc(Oc2ccccc2)cc1`, the outcome in assay [1], in assay [2], in [3], in assay [4] and in assay [5] was inactive.
As to `CCCCCCC(CO)CCCC` (configuration not stated), the AC50 in assay [6] was 35.5 µM (active); in [7] it was 36.4 µM (active) and 30.8 µM (active); in assay [8], 33.1 µM (active) and 34.8 µM (active); in assay [9] it was 32.7 µM (active) and 31 µM (active); in assay [10], 28.9 µM (active) and 32.5 µM (active).
With `O=C1c2ccccc2C(=O)c2c(O)ccc(O)c21`, the outcome in assay [1], in assay [2], in assay [3], in assay [4] and in assay [5] was inactive.
Turning to `Oc1c(Cl)cc(Cl)c(Cl)c1Cc1c(O)c(Cl)cc(Cl)c1Cl`, the AC50 was 1.32 µM (active) in assay [1], 0.83 µM (active) in [2], 13 µM (active) in assay [3] and 5.13 µM (active) in assay [5]. Further, the result in assay [4] was inactive.
Consider `COc1cc(Cl)c(OC)cc1N`, for which the result in assay [1], in [2], in [3], in assay [4] and in assay [5] was inactive.
In the case of `CCCCN(CCCC)C(=O)N(CCCC)CCCC`, the half-maximal activity concentration (AC50) was 10.1 µM (active) in [1], 10.7 µM (active) in assay [2] and 11 µM (active) in assay [5]. The outcome in [3] and in [4] was inactive.
For `Clc1cc(Cl)c(-c2c(Cl)c(Cl)cc(Cl)c2Cl)cc1Cl`, the outcome in assay [1] and in assay [4] was inactive. In addition, the figures for the half-maximal activity concentration (AC50) in [2], in assay [3] and in [5] were 4.46 µM (active), 7.14 µM (active) and 11.6 µM (active), respectively.
With `CC(C)(N=C=O)c1cccc(C(C)(C)N=C=O)c1`, the outcome in assay [1], in assay [2], in assay [3], in [4] and in assay [5] was inactive.
`CCOC(=O)C(C#N)=C(c1ccccc1)c1ccccc1`: the outcome in assay [6], in [7], in assay [8], in assay [9] and in [10] was inactive. Moreover, the AC50 in assay [8] was 26.1 µM (active).
`C[C@@H]1CCN(C(=O)[C@H](CCCN=C(N)N)NS(=O)(=O)c2cccc3c2NC[C@H](C)C3)[C@@H](C(=O)O)C1`: the outcome in assay [1], in [2], in assay [3], in assay [4] and in [5] was inactive.
For `CC1(C)CCC[C@]2(C)[C@H]3CCO[C@]3(C)CC[C@@H]12`, the AC50 in [6] is 36.6 µM (active) and 36.2 µM (active); in assay [7], 18.7 µM (active); in assay [8], 30.5 µM (active) and 30.9 µM (active); in [9] it was 34.7 µM (active) and 34.6 µM (active); in assay [10] it was 36.8 µM (active) and 31.3 µM (active). The result in assay [7] was inactive.
`C=C(C)[C@H]1CC=C(C)C(=O)C1`: the result in assay [1], in [2], in [3], in assay [4] and in assay [5] was inactive.
On to `CC(CN=Cc1ccccc1O)N=Cc1ccccc1O` (configuration not stated), for which the outcome in assay [6], in assay [7], in assay [8], in assay [9] and in assay [10] was inactive.
As to `CC(C=O)Cc1ccc(C(C)(C)C)cc1` (configuration not stated), the result in assay [1], in assay [2], in assay [3], in [4] and in assay [5] was inactive.
Turning to `Cc1cc(CCC(=O)OCCOCCOCCOC(=O)CCc2cc(C)c(O)c(C(C)(C)C)c2)cc(C(C)(C)C)c1O`, the outcome in assay [1], in assay [2], in assay [3], in [4] and in [5] was inactive.
Take `CCN(CC)C(=O)N(CC)CC`: the outcome in assay [1], in assay [2], in assay [3], in [4] and in [5] was inactive.
As for `O=CN1CCOCC1`, the outcome in [6], in assay [7], in [8], in [9] and in assay [10] was inactive.
`CN(C)C(=S)SC(=S)N(C)C`: the AC50 in assay [1] is 31.9 µM (active); in [2] it was 3.95 µM (active). Also, the outcome in [3], in assay [4] and in assay [5] was inactive.
